# Assays:
# Assay in all cases: DAPPL (digital affinity profiling via proximity ligation, sequencing); 10 mM Tris-HCl pH 7.5, 50 mM NaCl, 1 mM DTT, 4% glycerol, room temperature, 30 min; GST-TFs on glutathione beads, 16-mer random dsDNA library, 0.1% formaldehyde crosslink after washing; high values mean tight binding
# FLI1 = target: T1, FLI1 (Homo sapiens, UniProt Q01543 1-452); details: protein: recombinant; tags: N-terminal GST; dsDNA, one strand shown
# T1 sequence: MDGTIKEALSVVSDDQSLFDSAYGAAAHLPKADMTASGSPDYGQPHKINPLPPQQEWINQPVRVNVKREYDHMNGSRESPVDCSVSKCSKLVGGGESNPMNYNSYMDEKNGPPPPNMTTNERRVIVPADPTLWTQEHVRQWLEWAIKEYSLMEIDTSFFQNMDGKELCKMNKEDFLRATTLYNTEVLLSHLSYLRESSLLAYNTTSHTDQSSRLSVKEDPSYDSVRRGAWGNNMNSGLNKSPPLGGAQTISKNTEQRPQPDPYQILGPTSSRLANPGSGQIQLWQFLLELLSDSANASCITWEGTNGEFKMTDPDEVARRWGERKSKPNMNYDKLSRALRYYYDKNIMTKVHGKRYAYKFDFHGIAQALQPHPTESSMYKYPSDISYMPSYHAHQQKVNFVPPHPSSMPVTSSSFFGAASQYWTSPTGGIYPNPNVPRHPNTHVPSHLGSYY
# How it was run: (§1)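 Pools of DNA-barcoded human transcription factors, expressed in yeast as GST fusions on glutathione beads and combined with a tag-only sample, were incubated with 200 nmole of a 16-mer random double-stranded DNA library. Incubation took 30 min at room temperature in Tris/NaCl/DTT/glycerol buffer and was followed by washing, 0.1% formaldehyde crosslinking, proximity ligation (BsaI/T4 ligase, 1 h, 37 °C), PCR amplification and sequencing on an Illumina NextSeq500. Binding signal is the ratio of a hexamer's read frequency for a factor to its frequency for the tag-only sample.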
# ELK1 = target: T2, ELK1 (Homo sapiens, UniProt P19419 1-428); details: protein: recombinant; tags: N-terminal GST; dsDNA, one strand shown
# T2 sequence: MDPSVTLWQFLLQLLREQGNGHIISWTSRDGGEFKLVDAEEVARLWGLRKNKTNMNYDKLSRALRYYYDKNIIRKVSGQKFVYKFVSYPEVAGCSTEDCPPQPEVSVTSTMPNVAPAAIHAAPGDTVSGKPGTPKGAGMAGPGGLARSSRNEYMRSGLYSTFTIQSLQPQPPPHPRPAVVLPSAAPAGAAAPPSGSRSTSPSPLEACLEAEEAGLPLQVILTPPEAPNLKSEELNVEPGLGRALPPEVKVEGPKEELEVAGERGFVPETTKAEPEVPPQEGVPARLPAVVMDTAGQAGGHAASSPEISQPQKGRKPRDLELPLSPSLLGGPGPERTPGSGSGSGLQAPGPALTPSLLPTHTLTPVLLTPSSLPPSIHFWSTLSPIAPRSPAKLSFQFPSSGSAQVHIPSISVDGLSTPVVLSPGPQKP
# How it was run: as §1
# GABPA = target: T3, GABPA (Homo sapiens, UniProt Q06546 1-454); details: protein: recombinant; tags: N-terminal GST; dsDNA, one strand shown
# T3 sequence: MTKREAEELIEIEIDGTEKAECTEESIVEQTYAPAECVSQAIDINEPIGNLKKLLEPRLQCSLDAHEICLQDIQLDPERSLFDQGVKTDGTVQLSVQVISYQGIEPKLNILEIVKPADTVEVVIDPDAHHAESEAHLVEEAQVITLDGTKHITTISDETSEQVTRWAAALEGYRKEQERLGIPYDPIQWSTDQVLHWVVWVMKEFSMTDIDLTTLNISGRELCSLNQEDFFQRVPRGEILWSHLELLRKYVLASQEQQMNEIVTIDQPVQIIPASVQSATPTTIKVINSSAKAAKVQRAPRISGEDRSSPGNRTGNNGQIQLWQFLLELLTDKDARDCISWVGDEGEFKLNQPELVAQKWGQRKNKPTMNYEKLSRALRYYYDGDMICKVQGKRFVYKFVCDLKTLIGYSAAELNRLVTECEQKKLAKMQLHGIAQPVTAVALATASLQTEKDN
# How it was run: as §1
# ERG = target: T4, ERG (Homo sapiens, UniProt P11308 1-479); details: protein: recombinant; tags: N-terminal GST; dsDNA, one strand shown
# T4 sequence: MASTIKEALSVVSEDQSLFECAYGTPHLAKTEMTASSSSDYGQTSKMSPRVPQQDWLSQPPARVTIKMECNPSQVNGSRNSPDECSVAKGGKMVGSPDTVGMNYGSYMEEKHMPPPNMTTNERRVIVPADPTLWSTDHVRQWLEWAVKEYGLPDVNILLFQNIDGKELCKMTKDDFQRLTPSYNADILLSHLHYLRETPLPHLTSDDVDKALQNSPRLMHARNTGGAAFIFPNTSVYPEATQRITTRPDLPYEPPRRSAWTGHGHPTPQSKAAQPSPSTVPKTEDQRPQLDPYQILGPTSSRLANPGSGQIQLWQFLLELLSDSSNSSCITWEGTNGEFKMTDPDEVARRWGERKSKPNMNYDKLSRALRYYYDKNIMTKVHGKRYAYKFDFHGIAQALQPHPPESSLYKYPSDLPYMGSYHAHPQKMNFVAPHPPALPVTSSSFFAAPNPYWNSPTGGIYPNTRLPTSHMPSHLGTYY
# How it was run: as §1
# ELF1 = ELF1 (Homo sapiens, UniProt P32519 1-619); details: protein: recombinant; tags: N-terminal GST; dsDNA, one strand shown
# Sequence of ELF1 (P32519 whole entry): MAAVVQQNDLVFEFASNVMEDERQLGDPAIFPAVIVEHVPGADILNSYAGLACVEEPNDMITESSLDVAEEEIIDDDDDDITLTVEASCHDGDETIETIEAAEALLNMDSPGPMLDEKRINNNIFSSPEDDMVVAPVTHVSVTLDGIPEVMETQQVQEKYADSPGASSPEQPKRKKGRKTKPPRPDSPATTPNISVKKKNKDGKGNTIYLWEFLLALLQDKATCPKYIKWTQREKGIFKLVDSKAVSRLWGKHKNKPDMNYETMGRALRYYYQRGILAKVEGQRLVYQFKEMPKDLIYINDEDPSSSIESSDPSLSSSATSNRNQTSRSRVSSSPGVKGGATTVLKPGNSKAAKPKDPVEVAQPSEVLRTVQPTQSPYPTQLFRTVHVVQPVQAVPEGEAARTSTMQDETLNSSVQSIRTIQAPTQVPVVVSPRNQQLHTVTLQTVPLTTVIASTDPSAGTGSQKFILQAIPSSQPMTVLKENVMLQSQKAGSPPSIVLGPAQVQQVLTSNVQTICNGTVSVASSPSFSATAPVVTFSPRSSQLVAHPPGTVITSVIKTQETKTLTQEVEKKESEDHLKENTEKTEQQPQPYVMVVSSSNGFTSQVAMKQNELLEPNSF
# How it was run: as §1
# EHF = target: T5, EHF (Homo sapiens, UniProt Q9NZC4 1-300); details: protein: recombinant; tags: N-terminal GST; dsDNA, one strand shown
# T5 sequence: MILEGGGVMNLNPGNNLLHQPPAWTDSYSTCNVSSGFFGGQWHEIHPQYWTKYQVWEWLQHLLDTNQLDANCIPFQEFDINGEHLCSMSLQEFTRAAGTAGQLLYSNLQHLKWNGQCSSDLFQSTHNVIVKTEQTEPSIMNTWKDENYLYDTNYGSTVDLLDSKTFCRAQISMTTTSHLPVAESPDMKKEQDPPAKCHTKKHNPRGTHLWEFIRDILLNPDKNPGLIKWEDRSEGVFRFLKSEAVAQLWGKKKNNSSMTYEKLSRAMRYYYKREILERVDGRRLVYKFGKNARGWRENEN
# How it was run: as §1
# SPI1 = SPI1 (Homo sapiens, UniProt P17947 1-270); details: protein: recombinant; tags: N-terminal GST; dsDNA, one strand shown
# How it was run: as §1
# SPIB = SPIB (Homo sapiens, UniProt Q01892 1-262); details: protein: recombinant; tags: N-terminal GST; dsDNA, one strand shown
# Sequence of SPIB (Q01892 whole entry): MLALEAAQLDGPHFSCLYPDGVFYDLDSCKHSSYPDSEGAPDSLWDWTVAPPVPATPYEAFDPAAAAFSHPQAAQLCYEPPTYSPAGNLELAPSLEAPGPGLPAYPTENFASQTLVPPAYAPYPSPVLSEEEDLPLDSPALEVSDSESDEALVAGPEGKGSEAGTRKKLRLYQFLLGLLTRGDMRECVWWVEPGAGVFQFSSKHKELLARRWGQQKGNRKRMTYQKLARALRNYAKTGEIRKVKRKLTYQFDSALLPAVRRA
# How it was run: as §1
# ELK3 = target: T6, ELK3 (Homo sapiens, UniProt P41970 1-407); details: protein: recombinant; tags: N-terminal GST; dsDNA, one strand shown
# T6 sequence: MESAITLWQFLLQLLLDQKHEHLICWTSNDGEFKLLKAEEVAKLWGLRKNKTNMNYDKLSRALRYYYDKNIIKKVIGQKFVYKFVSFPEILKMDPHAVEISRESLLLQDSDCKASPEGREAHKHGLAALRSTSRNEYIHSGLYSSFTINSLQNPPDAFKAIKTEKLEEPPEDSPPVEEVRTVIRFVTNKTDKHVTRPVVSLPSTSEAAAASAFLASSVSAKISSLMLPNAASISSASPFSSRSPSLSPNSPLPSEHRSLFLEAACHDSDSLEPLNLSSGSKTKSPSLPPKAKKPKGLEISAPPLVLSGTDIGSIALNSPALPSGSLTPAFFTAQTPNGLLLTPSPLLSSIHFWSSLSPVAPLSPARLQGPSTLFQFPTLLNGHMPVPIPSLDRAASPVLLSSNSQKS
# How it was run: as §1
# FEV = target: T7, FEV (Homo sapiens, UniProt Q99581 1-238); details: protein: recombinant; tags: N-terminal GST; dsDNA, one strand shown
# T7 sequence: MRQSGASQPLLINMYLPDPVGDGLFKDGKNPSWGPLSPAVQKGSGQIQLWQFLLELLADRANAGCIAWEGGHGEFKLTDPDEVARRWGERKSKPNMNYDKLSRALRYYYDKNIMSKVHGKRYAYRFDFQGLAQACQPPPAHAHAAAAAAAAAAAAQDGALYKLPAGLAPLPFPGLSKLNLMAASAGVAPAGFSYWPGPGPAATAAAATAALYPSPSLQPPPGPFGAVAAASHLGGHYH
# How it was run: as §1
# ETV5 = ETV5 (Homo sapiens, UniProt P41161 1-510); details: protein: recombinant; tags: N-terminal GST; dsDNA, one strand shown
# Sequence of ETV5 (P41161 whole entry): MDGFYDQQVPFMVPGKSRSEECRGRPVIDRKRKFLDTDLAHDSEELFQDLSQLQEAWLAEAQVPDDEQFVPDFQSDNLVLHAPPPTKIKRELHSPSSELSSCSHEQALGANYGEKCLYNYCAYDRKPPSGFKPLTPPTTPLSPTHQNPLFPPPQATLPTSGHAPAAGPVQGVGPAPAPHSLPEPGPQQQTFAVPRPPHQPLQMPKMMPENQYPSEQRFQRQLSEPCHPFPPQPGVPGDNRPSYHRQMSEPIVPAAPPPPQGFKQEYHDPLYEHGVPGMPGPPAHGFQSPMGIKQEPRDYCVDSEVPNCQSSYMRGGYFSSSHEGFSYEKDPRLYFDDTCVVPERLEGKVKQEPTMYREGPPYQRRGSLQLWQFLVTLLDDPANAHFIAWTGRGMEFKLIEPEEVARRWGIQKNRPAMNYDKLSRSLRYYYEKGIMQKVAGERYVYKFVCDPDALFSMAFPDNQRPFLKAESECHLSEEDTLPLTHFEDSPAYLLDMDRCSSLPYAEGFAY
# How it was run: as §1
# HSF1 = HSF1 (Homo sapiens, UniProt Q00613 1-529); details: protein: recombinant; tags: N-terminal GST; chain copies: 3; dsDNA, one strand shown
# Sequence of HSF1 (Q00613 whole entry): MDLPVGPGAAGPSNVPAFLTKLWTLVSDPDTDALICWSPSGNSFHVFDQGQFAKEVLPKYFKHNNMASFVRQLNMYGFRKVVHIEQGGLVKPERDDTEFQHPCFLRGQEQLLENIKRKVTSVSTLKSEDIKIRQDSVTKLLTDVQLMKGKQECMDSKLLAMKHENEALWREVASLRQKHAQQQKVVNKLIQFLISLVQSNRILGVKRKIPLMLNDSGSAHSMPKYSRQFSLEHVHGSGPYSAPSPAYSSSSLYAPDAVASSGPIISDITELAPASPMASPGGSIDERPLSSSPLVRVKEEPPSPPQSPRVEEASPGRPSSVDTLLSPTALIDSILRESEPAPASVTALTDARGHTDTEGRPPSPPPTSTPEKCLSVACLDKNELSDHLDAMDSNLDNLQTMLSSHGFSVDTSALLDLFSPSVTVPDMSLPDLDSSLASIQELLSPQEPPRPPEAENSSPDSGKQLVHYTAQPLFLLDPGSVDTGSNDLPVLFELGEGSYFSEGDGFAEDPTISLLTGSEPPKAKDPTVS
# How it was run: as §1
# SPIC = target: T8, SPIC (Homo sapiens, UniProt Q8N5J4 1-248); details: protein: recombinant; tags: N-terminal GST; dsDNA, one strand shown
# T8 sequence: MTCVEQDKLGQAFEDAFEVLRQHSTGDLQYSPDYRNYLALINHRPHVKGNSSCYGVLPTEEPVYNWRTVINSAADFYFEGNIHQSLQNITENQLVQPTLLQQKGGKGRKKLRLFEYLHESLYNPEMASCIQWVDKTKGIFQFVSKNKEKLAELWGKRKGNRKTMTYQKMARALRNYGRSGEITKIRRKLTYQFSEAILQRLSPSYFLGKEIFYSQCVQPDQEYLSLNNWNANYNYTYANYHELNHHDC
# How it was run: as §1
# ELF4 = ELF4 (Homo sapiens, UniProt Q99607 1-663); details: protein: recombinant; tags: N-terminal GST; dsDNA, one strand shown
# Sequence of ELF4 (Q99607 whole entry): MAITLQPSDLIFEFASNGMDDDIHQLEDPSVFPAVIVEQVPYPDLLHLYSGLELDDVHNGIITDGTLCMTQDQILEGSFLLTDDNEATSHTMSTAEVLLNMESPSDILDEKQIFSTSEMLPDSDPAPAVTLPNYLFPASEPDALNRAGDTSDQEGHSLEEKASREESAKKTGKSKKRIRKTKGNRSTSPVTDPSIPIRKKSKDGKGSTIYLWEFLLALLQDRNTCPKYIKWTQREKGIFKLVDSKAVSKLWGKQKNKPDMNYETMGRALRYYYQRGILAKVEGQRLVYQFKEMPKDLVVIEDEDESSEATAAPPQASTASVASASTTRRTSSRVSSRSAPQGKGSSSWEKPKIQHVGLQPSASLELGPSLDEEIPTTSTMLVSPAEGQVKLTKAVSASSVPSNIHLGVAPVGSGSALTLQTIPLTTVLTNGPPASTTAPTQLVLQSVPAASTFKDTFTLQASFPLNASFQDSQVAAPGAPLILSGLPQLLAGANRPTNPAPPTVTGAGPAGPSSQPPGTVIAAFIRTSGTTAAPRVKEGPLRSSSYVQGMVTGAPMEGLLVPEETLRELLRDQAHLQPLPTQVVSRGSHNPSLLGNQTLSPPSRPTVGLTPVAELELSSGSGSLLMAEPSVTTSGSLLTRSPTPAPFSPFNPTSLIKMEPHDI
# How it was run: as §1
# ELK4 = target: T9, ELK4 (Homo sapiens, UniProt P28324-2 1-405); details: protein: recombinant; tags: N-terminal GST; dsDNA, one strand shown
# T9 sequence: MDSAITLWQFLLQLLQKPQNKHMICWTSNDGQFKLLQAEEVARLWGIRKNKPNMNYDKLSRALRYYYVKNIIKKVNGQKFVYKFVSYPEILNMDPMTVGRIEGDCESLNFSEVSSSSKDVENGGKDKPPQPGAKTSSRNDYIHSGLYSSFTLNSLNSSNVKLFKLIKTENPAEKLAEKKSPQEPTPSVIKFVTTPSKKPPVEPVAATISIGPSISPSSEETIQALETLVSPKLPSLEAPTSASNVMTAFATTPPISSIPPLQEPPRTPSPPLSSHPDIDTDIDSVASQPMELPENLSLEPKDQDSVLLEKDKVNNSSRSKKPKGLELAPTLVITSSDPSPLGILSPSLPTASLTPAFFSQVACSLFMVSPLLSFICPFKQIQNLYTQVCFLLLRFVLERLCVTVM
# How it was run: as §1
# ETV2 = target: T10, ETV2 (Homo sapiens, UniProt O00321 1-342); details: protein: recombinant; tags: N-terminal GST; dsDNA, one strand shown
# T10 sequence: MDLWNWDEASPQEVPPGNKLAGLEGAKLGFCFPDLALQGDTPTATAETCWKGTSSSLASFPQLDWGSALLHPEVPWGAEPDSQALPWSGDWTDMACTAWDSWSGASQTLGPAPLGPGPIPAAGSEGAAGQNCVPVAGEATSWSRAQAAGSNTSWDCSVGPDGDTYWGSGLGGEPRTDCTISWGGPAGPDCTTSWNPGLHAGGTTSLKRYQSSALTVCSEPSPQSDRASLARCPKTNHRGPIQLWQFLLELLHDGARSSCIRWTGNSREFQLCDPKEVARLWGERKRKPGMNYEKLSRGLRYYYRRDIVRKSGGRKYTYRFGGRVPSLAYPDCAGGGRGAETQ
# How it was run: as §1
# ELF3 = target: T11, ELF3 (Homo sapiens, UniProt P78545 1-371); details: protein: recombinant; tags: N-terminal GST; dsDNA, one strand shown
# T11 sequence: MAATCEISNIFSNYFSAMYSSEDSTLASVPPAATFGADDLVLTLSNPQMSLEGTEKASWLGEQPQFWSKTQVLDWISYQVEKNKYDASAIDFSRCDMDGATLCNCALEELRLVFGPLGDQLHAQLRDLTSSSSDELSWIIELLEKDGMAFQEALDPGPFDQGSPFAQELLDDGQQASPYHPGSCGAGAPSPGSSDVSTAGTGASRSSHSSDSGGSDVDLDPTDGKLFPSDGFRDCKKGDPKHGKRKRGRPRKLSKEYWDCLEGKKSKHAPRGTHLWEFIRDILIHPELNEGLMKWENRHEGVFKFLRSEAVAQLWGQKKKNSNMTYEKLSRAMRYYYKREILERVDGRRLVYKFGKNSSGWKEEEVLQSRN
# How it was run: as §1
# CRX = CRX (Homo sapiens, UniProt O43186 1-299); details: protein: recombinant; tags: N-terminal GST; dsDNA, one strand shown
# Sequence of CRX (O43186 whole entry): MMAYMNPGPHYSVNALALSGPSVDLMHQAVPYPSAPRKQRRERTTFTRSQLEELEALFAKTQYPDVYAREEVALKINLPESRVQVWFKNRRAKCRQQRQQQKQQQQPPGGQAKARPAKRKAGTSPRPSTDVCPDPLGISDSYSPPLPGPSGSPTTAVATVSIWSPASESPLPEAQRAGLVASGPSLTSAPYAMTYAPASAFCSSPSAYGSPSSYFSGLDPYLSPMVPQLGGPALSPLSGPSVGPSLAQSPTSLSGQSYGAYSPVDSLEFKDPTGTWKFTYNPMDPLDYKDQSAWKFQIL
# How it was run: as §1
# ETV1 = ETV1 (Homo sapiens, UniProt P50549 1-477); details: protein: recombinant; tags: N-terminal GST; dsDNA, one strand shown
# Sequence of ETV1 (P50549 whole entry): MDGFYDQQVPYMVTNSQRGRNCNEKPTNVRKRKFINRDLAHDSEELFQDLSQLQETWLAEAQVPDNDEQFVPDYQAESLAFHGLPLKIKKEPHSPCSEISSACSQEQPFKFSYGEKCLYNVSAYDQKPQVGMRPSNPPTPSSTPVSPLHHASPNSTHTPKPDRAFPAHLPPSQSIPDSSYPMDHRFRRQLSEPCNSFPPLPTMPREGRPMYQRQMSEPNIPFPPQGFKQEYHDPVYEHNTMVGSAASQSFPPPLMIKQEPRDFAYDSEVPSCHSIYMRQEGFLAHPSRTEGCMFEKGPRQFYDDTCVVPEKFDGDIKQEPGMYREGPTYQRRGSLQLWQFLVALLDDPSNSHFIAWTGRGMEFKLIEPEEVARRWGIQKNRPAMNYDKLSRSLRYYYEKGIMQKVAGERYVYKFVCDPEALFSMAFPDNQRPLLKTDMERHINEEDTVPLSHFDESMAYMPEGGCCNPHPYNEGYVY
# How it was run: as §1
sequence,measurement,setting,value
CCTCGA,binding signal,FLI1,"1.33 fold enrichment (6-mer frequency, TF over GST control)"
same,binding signal,ELK1,"1.26 fold enrichment (6-mer frequency, TF over GST control)"
same,binding signal,GABPA,"1.31 fold enrichment (6-mer frequency, TF over GST control)"
same,binding signal,ERG,"1.3 fold enrichment (6-mer frequency, TF over GST control)"
same,binding signal,ELF1,"1.27 fold enrichment (6-mer frequency, TF over GST control)"
same,binding signal,EHF,"1.37 fold enrichment (6-mer frequency, TF over GST control)"
same,binding signal,SPI1,"1.26 fold enrichment (6-mer frequency, TF over GST control)"
same,binding signal,SPIB,"1.25 fold enrichment (6-mer frequency, TF over GST control)"
same,binding signal,ELK3,"1.18 fold enrichment (6-mer frequency, TF over GST control)"
same,binding signal,FEV,"1.21 fold enrichment (6-mer frequency, TF over GST control)"
same,binding signal,ETV5,"1.27 fold enrichment (6-mer frequency, TF over GST control)"
same,binding signal,HSF1,"1.75 fold enrichment (6-mer frequency, TF over GST control)"
same,binding signal,SPIC,"1.29 fold enrichment (6-mer frequency, TF over GST control)"
same,binding signal,ELF4,"1.35 fold enrichment (6-mer frequency, TF over GST control)"
same,binding signal,ELK4,"1.38 fold enrichment (6-mer frequency, TF over GST control)"
same,binding signal,ETV2,"1.55 fold enrichment (6-mer frequency, TF over GST control)"
same,binding signal,ELF3,"1.25 fold enrichment (6-mer frequency, TF over GST control)"
same,binding signal,CRX,"1.26 fold enrichment (6-mer frequency, TF over GST control)"
same,binding signal,ETV1,"1.15 fold enrichment (6-mer frequency, TF over GST control)"

# Reference: PMC7862700, “An all-to-all approach to the identification of sequence-specific readers for epigenetic DNA modifications on cytosine”
